Results reported in the antibiotic and cytotoxicity screens of Wong et al. (2023).
The whole screen tested about 39,000 compounds, of which about 500 (1.3%) were called active. What follows is part of a selection rich in actives, with near analogues and random picks from the rest.

The compounds below were run on S. aureus RN4220 (assay: growth inhibition call (relative growth <= 0.2)). Settings: 50 µM.

Row | Structure (SMILES) | growth inhibition call
1 | Cn1c(=O)sn(-c2ccccc2)c1=O | inactive
2 | O=C(C[C@H]1CC[C@H]2[C@@H](COC[C@@H](O)CN2C(=O)Nc2cccc(Cl)c2)O1)NCc1ccccc1F | inactive
3 | C[C@H]1CN([C@@H](C)CO)C(=O)Cc2cc(NS(=O)(=O)c3ccc(Cl)cc3)ccc2O[C@@H]1CN(C)S(=O)(=O)c1cn(C)cn1 | inactive
4 | CC(C)NC(=O)Nc1ccc2c(c1)CC(=O)N([C@@H](C)CO)C[C@@H](C)[C@@H](CN(C)S(=O)(=O)c1ccc(F)cc1)O2 | inactive
5 | CCN1CCN(C(=O)N[C@@H](C(=O)N[C@@H]2C(=O)N3[C@@H]2SC(C)(C)[C@@H]3C(=O)O)c2ccccc2)C(=O)C1=O | active
6 | C[N+](C)(C)CCCCCCNC(=O)[C@@H]1C[C@@H]2C(=O)N[C@@H](CCCC[N+](C)(C)C)C(=O)N2[C@@H]1c1ccc(O)cc1 | active
7 | CCOc1nc2cccc(C(=O)O[C@@H](C)OC(=O)OC3CCCCC3)c2n1Cc1ccc(-c2ccccc2-c2nn[nH]n2)cc1 | active
8 | CO[C@@]1(NC(=O)CSC[C@@H](N)C(=O)O)C(=O)N2C(C(=O)O)=C(CSc3nnnn3C)CS[C@@H]21 | inactive
9 | O=S(=O)(Cc1ccccc1)Nn1cnnc1 | inactive
10 | CSc1nc(C)cc(NC(N)=O)n1 | inactive
11 | O=c1[nH]cccc1F | inactive
12 | COc1ccc(S(=O)(=O)N(C)C[C@@H]2Oc3ccc(NS(=O)(=O)c4cccs4)cc3CC(=O)N([C@@H](C)CO)C[C@H]2C)cc1 | inactive
13 | C[C@H](CO)N1C[C@H](C)[C@H](CN(C)C(=O)Nc2ccccc2)Oc2c(NS(=O)(=O)c3cn(C)cn3)cccc2C1=O | inactive
14 | O=C(C[C@@H]1CC[C@H]2[C@@H](COC[C@H](O)CN2C(=O)Nc2cccc(F)c2)O1)NCCCN1CCOCC1 | inactive
15 | CC(C)(Sc1cc(C(C)(C)C)c(O)c(C(C)(C)C)c1)Sc1cc(C(C)(C)C)c(OCC(=O)O)c(C(C)(C)C)c1 | active
16 | C[C@H]1CCCCO[C@H](CN(C)CC2CCCCC2)[C@@H](C)CN([C@@H](C)CO)C(=O)c2cc(NC(=O)CCC(F)(F)F)ccc2O1 | inactive
17 | C[C@@H]1CN([C@@H](C)CO)C(=O)c2cc(NC(=O)C3CCCCC3)ccc2O[C@@H](C)CCCCO[C@H]1CN(C)S(=O)(=O)c1ccc(Cl)cc1 | inactive
18 | Cc1noc(C)c1NC(=O)Nc1ccc2c(c1)C(=O)N([C@H](C)CO)C[C@@H](C)[C@H](CN(C)C(=O)Nc1ccc(C(F)(F)F)cc1)O2 | inactive
19 | Cc1ccc(S(=O)(=O)Nc2cccc3c2O[C@H](CN(C)S(=O)(=O)c2cn(C)cn2)[C@@H](C)CN([C@H](C)CO)C3=O)cc1 | inactive
20 | C[C@H](CO)N1C[C@H](C)[C@H](CN(C)S(=O)(=O)c2ccccc2)Oc2ccc(NS(C)(=O)=O)cc2C1=O | inactive
21 | O=C(NO)c1cccc(C(=O)N/N=C/c2cc(I)cc(I)c2O)c1 | inactive
22 | NC(=O)c1cc[n+](CC2=C(C(=O)[O-])N3C(=O)C(NC(=O)C(c4ccccc4)S(=O)(=O)[O-])C3SC2)cc1.[Na+] (configuration not stated) | inactive
